Measured values as given in PMC7819943, “Rice protein-binding microarrays: a tool to detect cis-acting elements near promoter regions in rice”.
The full ranking holds about 35,000 sequences; the median of “fluorescence intensity (a.u.)” is about 10,000, and the highest 2% start at about 52,000. The sample holds the highest values, similar sequences and a random draw of the others, so the mix is not that of the screen.

What follows are sequences tested against T1, OsWOX13 (Oryza sativa, UniProt Q5QMM3 1-267) (assay: protein-binding microarray (RPBM); PBS, 2% BSA, 51.3 ng/ul salmon testes DNA, 50 uM zinc acetate, 200 nM TF, 25 C, 1 h; high values mean tight binding). Settings: protein: recombinant; tags: N-terminal polyhistidine and DsRed monomer fusion (pET32a); label: CyDye5-dUTP incorporated in the synthesized complementary strand; 3' TTTTT single-stranded linker to array surface; dsDNA, one strand shown.
T1 sequence: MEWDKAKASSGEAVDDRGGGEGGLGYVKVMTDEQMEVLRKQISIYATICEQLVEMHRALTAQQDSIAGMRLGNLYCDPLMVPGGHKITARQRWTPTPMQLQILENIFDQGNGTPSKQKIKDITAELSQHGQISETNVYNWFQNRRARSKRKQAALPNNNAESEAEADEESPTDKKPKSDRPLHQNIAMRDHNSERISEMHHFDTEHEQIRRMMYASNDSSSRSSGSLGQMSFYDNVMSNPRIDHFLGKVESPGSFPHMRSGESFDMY
Method in brief: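 The binding signal for each feature is its fluorescence intensity in arbitrary units. An Axon 4000B scanner was used to read a custom Agilent array that had been made double-stranded with Cy5-dUTP primer extension, blocked with 2% BSA, incubated at 25 °C for 1 h with 200 nM protein in PBS, 2% BSA, salmon testes DNA and 50 µM zinc acetate, and washed. The protein was an N-terminal polyhistidine–DsRed transcription factor fusion from E. coli BL21-CodonPlus, purified on Ni–NTA.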

Sequence | binding signal
TGCCACTCAAGTACAATTATTCCCATTAATTCGCTCCATTCGGAGTCACCTAGTGCAG | 5600 fluorescence intensity (a.u.)
TTCGAATCTCTGATTGGGAGTTCAGGTCAGAGACGTTCAGCGGAGTCACCTAGTGCAG | 14700 fluorescence intensity (a.u.)
ACCAAGTAATTGATATCTAGAAATCCGATACCTAGTACCACGGAGTCACCTAGTGCAG | 55000 fluorescence intensity (a.u.)
TAATGCTTAATTAATCTCAATATAATCGCGTGCTTTGTTTCGGAGTCACCTAGTGCAG | 7810 fluorescence intensity (a.u.)
CACTGATTTTGATAGTTGAGGGACCCGTTGTATTTGATTTCGGAGTCACCTAGTGCAG | 21500 fluorescence intensity (a.u.)
TATATTTATTATTTGCAGTTAATTATGTTACAAATAATAACGGAGTCACCTAGTGCAG | 4460 fluorescence intensity (a.u.)
ATGTAAATTACTTTTAGGCTTTATTGAATTACTTTTATATCGGAGTCACCTAGTGCAG | 7630 fluorescence intensity (a.u.)
ACAAATTGAGTGTTATAGTGAGATGGCATCGGAGATGAGCCGGAGTCACCTAGTGCAG | 32400 fluorescence intensity (a.u.)
CATTGATTGACATTGTTGAGGCAGTACTGTTACAGTTGAGCGGAGTCACCTAGTGCAG | 59400 fluorescence intensity (a.u.)
TAAATTGAATGGTTTTGTAAGTTGAGGGACGTCATATATCCGGAGTCACCTAGTGCAG | 21500 fluorescence intensity (a.u.)
TATTACATCGATCATATTGATTGTCGATTAGTACACCTTACGGAGTCACCTAGTGCAG | 5790 fluorescence intensity (a.u.)
GGGAAGGCGGCGATTGATTTGATTTGACCAAGATTGGTCGCGGAGTCACCTAGTGCAG | 28700 fluorescence intensity (a.u.)
ATGATTGATCGATCATCAAGCTAAAGATAATGCTATGCAACGGAGTCACCTAGTGCAG | 55100 fluorescence intensity (a.u.)
CTCCCAATATAATTATTTTCTATTTTCACAAACTCAGATACGGAGTCACCTAGTGCAG | 5940 fluorescence intensity (a.u.)
GAAGGATTGAGATATGATTGATTATTATATCATATACTCTCGGAGTCACCTAGTGCAG | 55000 fluorescence intensity (a.u.)
AAACCATTGCAAATTAACTCTCCAAATGGTTTCAGAGACGCGGAGTCACCTAGTGCAG | 4040 fluorescence intensity (a.u.)
CTGTCAATCTGCATATATCTGTCTCTCTTACTCACTAACACGGAGTCACCTAGTGCAG | 8750 fluorescence intensity (a.u.)
TTTTACTATAACGTTTGATCATTTGTGTTATTTAAATTTTCGGAGTCACCTAGTGCAG | 4170 fluorescence intensity (a.u.)
GAACAATAGATTAATATATAATTAAATAAATATTAGTCAACGGAGTCACCTAGTGCAG | 25100 fluorescence intensity (a.u.)
GTTGATTAGCATATATTATTGGTTGCATGTTAGGCTTCCACGGAGTCACCTAGTGCAG | 54700 fluorescence intensity (a.u.)
CTAATGAGCCTAATTAATCCATGATTAGCCTATGTGATGCCGGAGTCACCTAGTGCAG | 43000 fluorescence intensity (a.u.)
TGCTAATGGCGGCCATAGATTTGTACAAGTATCAGCTGAGCGGAGTCACCTAGTGCAG | 4480 fluorescence intensity (a.u.)
ATGGGTGATTAATCCTAGAATAATGTATCTAGACAGAATCCGGAGTCACCTAGTGCAG | 4120 fluorescence intensity (a.u.)

Sequence | binding signal
GTGTTGAATGCACTGATTTGTTCAGTGTCTGAGATTGATGCGGAGTCACCTAGTGCAG | 13100 fluorescence intensity (a.u.)
GCCCTACACAATTTAATTACGTTGACACTGGCCGGTCTTACGGAGTCACCTAGTGCAG | 7560 fluorescence intensity (a.u.)
ATAAATGGGCTATTAGATTGACTATAAATGATTTGGAGCCCGGAGTCACCTAGTGCAG | 57100 fluorescence intensity (a.u.)
TAGATTAATTTGTCATCAAAACACCCTCATATAATTAATTCGGAGTCACCTAGTGCAG | 19200 fluorescence intensity (a.u.)
AGATAATTCTTACTAGATGATTATTGTATATGCTGCTATCCGGAGTCACCTAGTGCAG | 9000 fluorescence intensity (a.u.)
ACACTAACAAATCAATTTTCTCTACCCACCACTCCTGAATCGGAGTCACCTAGTGCAG | 8890 fluorescence intensity (a.u.)
AATATTTATGTTAATTATATATAGCTAATTATGATAATAGCGGAGTCACCTAGTGCAG | 18800 fluorescence intensity (a.u.)
TCATTTCTCCAATCATAGGAGCTGGCGCATTGATCGATCACGGAGTCACCTAGTGCAG | 6160 fluorescence intensity (a.u.)
ACTAAATTGGGTTGGGGTGCCTCCTCCTTCCTTTCTTTCTCGGAGTCACCTAGTGCAG | 21000 fluorescence intensity (a.u.)
AGTTCAATTGCTTTGATGAGTGAGCAGAGAGATGATGCAGCGGAGTCACCTAGTGCAG | 3420 fluorescence intensity (a.u.)
AGCCTAATTAATCCGTCATCAGCAAATGTTTATTGTAGCACGGAGTCACCTAGTGCAG | 29700 fluorescence intensity (a.u.)
TGAAATGGTTAAATGATTTGGGTTGAAATATTATGAAAATCGGAGTCACCTAGTGCAG | 3220 fluorescence intensity (a.u.)
GTTAATTAATTATATTATAATAATTCTCTCAATTTGTCGCCGGAGTCACCTAGTGCAG | 65500 fluorescence intensity (a.u.)
CCAAAATAAACAACCAAAATTTCGCCGTGTAACTAACTCTCGGAGTCACCTAGTGCAG | 3300 fluorescence intensity (a.u.)
GAACTTTACCGAATTTGTAAATTAGATGTAAACTCATTTTCGGAGTCACCTAGTGCAG | 3580 fluorescence intensity (a.u.)
TTCGTTCATCATCAATCAAAACATGGGACTATAAGGATTTCGGAGTCACCTAGTGCAG | 7300 fluorescence intensity (a.u.)
CACATAATTGAACTGCTAATTTTATTCTAGTCGGAAGCACCGGAGTCACCTAGTGCAG | 54600 fluorescence intensity (a.u.)
TGATGAAGATGATGAGCATGTGATTGAGCTGTCTGATTGCCGGAGTCACCTAGTGCAG | 33800 fluorescence intensity (a.u.)
TGATGATTAGTCGATTACTGTTTTCCTATAGCCATCGTTACGGAGTCACCTAGTGCAG | 30100 fluorescence intensity (a.u.)
CATAATTACCAGACATGTTAAATTTAATATATGGATGTATCGGAGTCACCTAGTGCAG | 40800 fluorescence intensity (a.u.)
GATGAACATTGATTTGCTCGGATCTTGGATGCTGTTTGTGCGGAGTCACCTAGTGCAG | 20800 fluorescence intensity (a.u.)
TACAAATAGACTTGAATAAATGTTTATCTATTTTGTGTTGCGGAGTCACCTAGTGCAG | 16800 fluorescence intensity (a.u.)
